Hits are enriched below; roughly 0.54% of the tested compounds scored in any of these assays.
MBNL1 CUG block: qHTS Assay for Inhibitors of MBNL1-poly(CUG) RNA binding | actives 0.036% (n = 280,000) | Muscleblind-like protein 1 (Homo sapiens), Q9NR56 | Potency, µM (top dose mostly 57.5 µM), without a hit: at the top dose activity change, negative = inhibition, usual class: inhibitors | TR-FRET MBNL1-His/biotin-(CUG)12 binding, 665/545 ratio; active means well fitted inhibition curve with a large enough effect in the signal ratio, with a control signal flat, not every such curve was filed as active; inconclusive means small, poorly fitted or top-dose-only effect, or effect the other way, or a change in a side signal; inactive means no such curve, though single readings can be large or run the other way; the % refers to the signal ratio; further: potency means the concentration at half of the fitted maximal effect; on the % scale 0 is the no-effect control and ±100 the full control effect
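His-tagged MBNL1 binding to biotinylated (CUG)12 RNA was measured by TR-FRET using terbium anti-His antibody (0.055 ng/ul final) and streptavidin-XL665 (5 nM final). Compounds were titrated 92 nM to 58 uM; 60 min at room temperature.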
uPA surface inh: qHTS for Inhibitors of Cell Surface uPA Generation. cell surface uPA generation assay, qHTS. Potency, µM (titrated, usually from 38.3 µM), without a hit: at the top dose activity change, negative = inhibition, most hits filed as inhibitors. actives 0.31% (n = 330,000); active means well fitted inhibition curve with a large enough effect; inconclusive means small, poorly fitted or top-dose-only effect; inactive means no such curve, though single readings can be large or run the other way; tested in mouse RAW 264.7 cells; further: potency means the concentration at half of the fitted maximal effect; on the % scale 0 is the no-effect control and ±100 the full control effect; nearly all actives have a fitted effect of over 55% in size
BCR signal inh: qHTS Assay to Find Inhibitors of Chronic Active B-Cell Receptor Signaling; AID 493014, 2011; ABC-DLBCL IkBa-CBG/CBR reporter, luminescence ratio, 4 h; actives 0.05% (n = 340,000); Potency, µM (series often up to 46.1 µM), inactives show at the highest dose activity change, negative = inhibition, most hits filed as inhibitors; active means well fitted inhibition curve with a large enough effect in the signal ratio, with a control signal flat, not every such curve was filed as active; inconclusive means small, poorly fitted or top-dose-only effect, or effect the other way, or a change in a side signal; the % refers to the signal ratio;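 further: potency means the concentration at half of the fitted maximal effect; plate controls were basal doxycycline-induced cells for no effect and cells given 10 µM MG132 for full effect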
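Doxycycline induced both beetle luciferases in TMD8 lymphoma cells; IKK-driven degradation limits the IkappaBalpha-fused green signal, while red luminescence normalises for cell number and nonspecific effects. Compounds tested up to 46 uM, 4 hrs.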
Vif-A3G inh: qHTS for Inhibitors of Vif-A3G Interactions: qHTS; AID 602310, 2012; DNA dC->dU-editing enzyme APOBEC-3G (Homo sapiens), Q9HC16; Potency, µM (doses to about 46.1 µM), without a hit: at the highest dose activity, negative = active, hits mostly inhibitors; HeLa A3G-eYFP + Vif (tagged APOBEC3G with the HIV-1 protein that degrades it), YFP fluorescence, overnight; actives 0.076% (n = 410,000); further: potency means the concentration at half of the fitted maximal effect; on the % scale 0 is the no-effect control and ±100 the full control effect; nearly all actives have a fitted effect of over 60% in size
Target sequence (Q9HC16 whole entry, looked up): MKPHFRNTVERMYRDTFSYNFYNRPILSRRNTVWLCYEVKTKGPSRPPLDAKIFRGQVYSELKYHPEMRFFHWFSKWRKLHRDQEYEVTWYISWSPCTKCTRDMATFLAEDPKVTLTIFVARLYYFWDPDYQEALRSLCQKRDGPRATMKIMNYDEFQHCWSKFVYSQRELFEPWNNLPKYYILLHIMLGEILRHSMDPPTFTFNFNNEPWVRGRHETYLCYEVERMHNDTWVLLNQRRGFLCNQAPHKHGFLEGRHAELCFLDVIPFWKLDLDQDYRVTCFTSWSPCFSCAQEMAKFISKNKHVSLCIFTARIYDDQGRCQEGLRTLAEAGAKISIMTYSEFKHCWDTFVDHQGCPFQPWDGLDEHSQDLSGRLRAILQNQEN
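HeLa cells stably expressing Vif and C-terminally eYFP-tagged A3G, seeded overnight at 37 deg C, then exposed to compound by pintool overnight at 37 deg C. Rise in yellow fluorescence (Ex 488/Em 500-530, Acumen) marks blocked Vif-driven A3G degradation.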
Vif-APOBEC3F blk: qHTS for Inhibitors of Vif-A3F Interactions: qHTS; HeLa A3F-eYFP + Vif (tagged APOBEC3F with the HIV-1 protein that degrades it), YFP fluorescence increase; Potency, µM (titrated, usually from 46.1 µM), without a hit: at the highest dose activity, negative = active; actives 0.2% (n = 390,000); further: potency means the concentration at half of the fitted maximal effect; % of control where 0% means no effect; nearly all actives have a fitted effect of over 65% in size
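HeLa cells stably expressing A3F-eYFP plus Vif, plated and incubated overnight at 37 deg C, then exposed to compounds overnight at 37 deg C. Blocked degradation read as raised yellow fluorescence (Ex 488/Em 500-530).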
TCR activator: Activators of T cell receptors: qHTS campaign; primary human leukocytes, anti-CD3, IL-2 HTRF, 48 h; Potency, µM (highest dose often 9.22 µM), for the others: at the top dose activation of IL-2 secretion, usual class: activators; 330,000 tested, under 10 active; further: % of control where 0% means no effect
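Compounds are tested in HTS on primary human leukocytes co-incubated with a-CD3 beads for 48 hr. IL-2 output is measured by time-resolved FRET.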
An asterisk follows results filed as active; [ ] = another dose, or the depositor's remark. Unless noted, the call rests on the fitted dose curve; in most records, active means well fitted curve in the direction sought with a large enough effect; inconclusive means small, poorly fitted or top-dose-only effect, or another doubt; inactive means no such curve, though single readings can be large; an effect the other way counts as inactive or inconclusive.

For Cc1cccc(-n2c(/C=C/c3ccccc3O)nc3ccccc3c2=O)c1 the results were Vif-A3G inh 7% and Vif-APOBEC3F blk -12%.
`Cc1cccc(-n2c(O)c(/C=C/C=Nc3ccccc3)c(=O)[nH]c2=O)c1` gave MBNL1 CUG block inconclusive, uPA surface inh 4%, BCR signal inh -12%, Vif-A3G inh 5%, Vif-APOBEC3F blk 10µM* and TCR activator -1%[46.1 µM].
Cn1cc(S(=O)(=O)N2CCc3ccccc32)cc1C(=O)NC(C)(C)C was read as MBNL1 CUG block 2%, uPA surface inh inconclusive, BCR signal inh 4%, Vif-A3G inh 0%, Vif-APOBEC3F blk -2% and TCR activator -11%.
For COc1ccc(O)c(/C=N/NC(=S)Nc2cccnc2)c1 the results were MBNL1 CUG block 7%, uPA surface inh 11µM*, BCR signal inh -14%, Vif-A3G inh -20%, Vif-APOBEC3F blk 0% and TCR activator -3%.
For O=c1c2ccccc2nc(/C=C/c2cc(Br)ccc2O)n1CCCO the results were MBNL1 CUG block 3%, uPA surface inh -5%, BCR signal inh inconclusive, Vif-A3G inh -8%, Vif-APOBEC3F blk inconclusive and TCR activator -5%.
Screening Cn1ncnc2c(=O)n(C)c(=O)nc1-2 returned MBNL1 CUG block inconclusive, uPA surface inh 1.1µM*, BCR signal inh inconclusive, Vif-A3G inh -29%, Vif-APOBEC3F blk 1% and TCR activator 7%.
`CCCCn1c(O)c(C=NCCCn2ccnc2)c(=O)[nH]c1=O` gave MBNL1 CUG block -4%, uPA surface inh 3%, BCR signal inh 0%, Vif-A3G inh 1%, Vif-APOBEC3F blk 4% and TCR activator 5%.
COc1ccc2c3c1OC1C(=O)CC[C@@]4(O)[C@@H](C2)N(C)CC[C@]314 (stereo partly specified) was read as uPA surface inh 6.3µM*, BCR signal inh inconclusive, Vif-A3G inh -24%, Vif-APOBEC3F blk 0% and TCR activator 5%.
CC1CCC(C(C)C)C(OC(=O)COC(=O)c2ccccc2N)C1 (stereo unspecified) was read as MBNL1 CUG block -13%, uPA surface inh 7%, BCR signal inh inconclusive, Vif-A3G inh -17%, Vif-APOBEC3F blk -26% and TCR activator 5%[46.1 µM].
COc1cc2c(cc1O)[C@@H]1Cc3ccc(OC)c(O)c3CN1CC2 was read as uPA surface inh 4.5µM*, BCR signal inh inconclusive, Vif-A3G inh inconclusive, Vif-APOBEC3F blk -21% and TCR activator 1%.
For C[C@]12CC[C@H]3[C@@H](CCC4=CC(=O)CC[C@@]43C)[C@@H]1CC[C@@H]2C(=O)CO the results were MBNL1 CUG block -13%, uPA surface inh 4µM*, BCR signal inh inconclusive, Vif-A3G inh 1%, Vif-APOBEC3F blk -6% and TCR activator -1%.
CCCCn1c(O)c(C(=O)/C=C/c2c[nH]c3ccccc23)c(=O)[nH]c1=O was read as MBNL1 CUG block 5%, uPA surface inh 3%, BCR signal inh 3%, Vif-A3G inh 3.2µM*, Vif-APOBEC3F blk -339% and TCR activator 5%.
For Cc1ccc(-c2cc(-c3ccccc3)cc(-c3ccccc3)[n+]2-c2ccccc2)cc1 the results were uPA surface inh 10µM*, BCR signal inh inconclusive, Vif-A3G inh inconclusive, Vif-APOBEC3F blk -6% and TCR activator 0%.
`COc1ccc(CN2Cc3cnnn3-c3ccccc3C2c2ccccc2)cc1` (stereo unspecified) gave uPA surface inh inconclusive, Vif-A3G inh -10%, Vif-APOBEC3F blk -1% and TCR activator 1%.
Cc1ccccc1-n1c(O)c(/C=C/C=Nc2ccccc2)c(=O)[nH]c1=O was read as MBNL1 CUG block 15%, uPA surface inh 3%, BCR signal inh 5%, Vif-A3G inh 0%, Vif-APOBEC3F blk 20µM* and TCR activator -8%[46.1 µM].
`Nc1n[nH]c(N)c1N=Nc1ccc2c(c1)OCO2` gave MBNL1 CUG block inconclusive, uPA surface inh inconclusive, BCR signal inh inconclusive, Vif-A3G inh -2%, Vif-APOBEC3F blk -3% and TCR activator 10%.
`COc1ccccc1-n1c(/C=C/c2ccc(O)cc2)nc2ccccc2c1=O` gave MBNL1 CUG block 13%, uPA surface inh -8%, BCR signal inh 5%, Vif-A3G inh -21%, Vif-APOBEC3F blk 10µM* and TCR activator -1%.
Screening C=CCC[C@H](Cc1ccc(F)cc1)C(=O)OC[C@H](Cc1c[nH]c2ccccc12)NC(=O)[C@@H](CC=C)CC(=O)NCCO returned uPA surface inh inconclusive, BCR signal inh -6%, Vif-A3G inh -14%, Vif-APOBEC3F blk -1% and TCR activator 2%.
For COc1ccc(-c2cn(Cc3ccc(C(=O)c4ccccc4)cc3)nn2)cc1 the results were MBNL1 CUG block -1%, uPA surface inh inconclusive, BCR signal inh inconclusive, Vif-A3G inh inconclusive, Vif-APOBEC3F blk -4% and TCR activator 6%.
Cc1ccc(CNC(=O)c2ccccc2NC(=O)c2nsc3ccccc23)cc1 was read as Vif-A3G inh -8% and Vif-APOBEC3F blk 13µM*.
O=[N+]([O-])c1ccc([N+](=O)[O-])c(Nc2ccc(N3CCOCC3)cc2)c1 was read as MBNL1 CUG block inconclusive, uPA surface inh inconclusive, BCR signal inh 1%, Vif-A3G inh 0%, Vif-APOBEC3F blk -1% and TCR activator -4%.
`CCCCn1c(O)c(C(CC)=NCCc2ccccc2)c(=O)[nH]c1=O` gave MBNL1 CUG block -2%, uPA surface inh -4%, Vif-A3G inh -5%, Vif-APOBEC3F blk 2% and TCR activator -1%.
CC[n+]1ccccc1/C=C/c1ccc(N(C)C)cc1 was read as MBNL1 CUG block inconclusive, uPA surface inh inconclusive, BCR signal inh 13%, Vif-A3G inh inconclusive, Vif-APOBEC3F blk 22µM* and TCR activator 15%.
Screening COc1ccc2oc(=O)c(C(=O)OCc3ccccc3)cc2c1 returned MBNL1 CUG block inconclusive, uPA surface inh -1%, BCR signal inh inconclusive, Vif-A3G inh -2%, Vif-APOBEC3F blk 11% and TCR activator 3%.
For CN(C)c1ccc(N=Cc2c(O)n(CCC3=CCCCC3)c(=O)[nH]c2=O)cc1 the results were MBNL1 CUG block 0%, BCR signal inh 1%, Vif-A3G inh 0%, Vif-APOBEC3F blk inconclusive and TCR activator 7%.

Screens from PubChem BioAssay.
